Compounds with a hit are over-represented: about 1.8% of the library has one in this group of screens.
MBD2 inh: MBD2-methylated oligo binding inhibition; AID 686964; TR-FRET, MBD2 binding to methylated oligonucleotide; hit rate 0.31% among 370,000; inhibition, % at 4.4 µM; in the data active = inhibition above about 13%
Target sequence (Q9UBB5 whole entry, looked up): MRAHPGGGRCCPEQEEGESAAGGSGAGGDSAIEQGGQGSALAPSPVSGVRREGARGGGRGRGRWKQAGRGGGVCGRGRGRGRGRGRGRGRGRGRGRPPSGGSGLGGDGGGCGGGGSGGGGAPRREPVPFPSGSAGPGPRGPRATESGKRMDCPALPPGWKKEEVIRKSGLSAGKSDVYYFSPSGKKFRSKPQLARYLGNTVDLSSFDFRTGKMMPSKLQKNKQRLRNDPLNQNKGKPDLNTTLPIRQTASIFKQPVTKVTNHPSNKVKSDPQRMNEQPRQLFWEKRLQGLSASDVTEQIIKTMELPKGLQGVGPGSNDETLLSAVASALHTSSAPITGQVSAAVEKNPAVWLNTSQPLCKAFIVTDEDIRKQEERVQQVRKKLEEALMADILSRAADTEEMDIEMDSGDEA
Neddyl block: cullin neddylation inhibition | P61081+Q13564 | TR-FRET cullin neddylation, biochemical | calls only at 25 µM | hit rate 0.58% among 360,000 | AID 651699; in the data active = inhibition above about 36%
UBC13 polyUb: inhibitors of human UBC13 polyubiquitin chain formation; P61088; TR-FRET; inhibition, % at 20 µM; hit rate 0.47% among 330,000; AID 485273; in the data active = inhibition above about 45%, passing the limit was not always enough
Target sequence (P61088 whole entry, looked up): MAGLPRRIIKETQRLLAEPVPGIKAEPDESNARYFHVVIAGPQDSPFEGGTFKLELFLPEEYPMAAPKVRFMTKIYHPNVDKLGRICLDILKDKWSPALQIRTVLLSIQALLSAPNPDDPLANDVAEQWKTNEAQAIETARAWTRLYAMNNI
UHRF1 MBD2 ctr: human UHRF1 methylated DNA binding inhibitors. UHRF1 binding to methylated oligo, TR-FRET. AID 687016. inhibition, % at 4.4 µM. Q96T88. hit rate 0.75% among 370,000; in the data active = inhibition above about 21%;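 also: UHRF1 SRA domain binding a hemimethylated CpG hairpin DNA probe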
Each line names hits and unclear results; the compound was inactive in the other large screens.

Cc1cc(C)n2nc(C(=O)Nc3ccc4c(c3)OCO4)nc2n1	none
Cc1occc1-c1nnc(SCC(=O)NCCc2ccccc2)n1Cc1ccccc1	none
COc1ccc(CC(=O)N2CCN(c3ccc(C4=NNC(=O)CC4C)cc3)CC2)cc1 (centres undefined)	Neddyl block active
CCOCc1nnc(NC(=O)CS(=O)(=O)c2ccc(C)cc2)s1	UHRF1 MBD2 ctr 26
COc1cc(CCC(=O)Nc2ccc(C)c(S(=O)(=O)N(C)C)c2)cc(OC)c1OC	UHRF1 MBD2 ctr 21.4
Cc1ccc(S(=O)(=O)N2CCC(C(=O)OCC(=O)NCCc3ccccc3)CC2)cc1C	UHRF1 MBD2 ctr 40
COc1ccc(OC)c(C=NNC(=O)c2ccc(NS(=O)(=O)c3cccs3)cc2)c1	Neddyl block active
O=C(CN1C(=O)NC2(CCCC2)C1=O)Nc1ccccc1C(F)(F)F	none
O=C1NN(c2ccc(Cl)cc2)C(=O)/C1=C\c1ccc(-c2cccc(C(=O)O)c2)o1	UHRF1 MBD2 ctr 28 (no result: UBC13 polyUb)
COCOc1cccc(CN2CCC(C)(Oc3ccc(C(C)=O)cc3)C2)c1 (centres undefined)	none (no result: UBC13 polyUb)
COc1ccc(C(=O)N=c2sc3c(C)ccc(OC)c3n2C)cc1OC	none (not shown: Neddyl block)
COC(=O)CSC1=C(C#N)C(c2ccc(Cl)cc2)C(C(=O)OC)C(=O)N1 (centres undefined)	UHRF1 MBD2 ctr 22.6
COCCN(C(=O)COC(=O)/C=C/c1cccc(OC)c1)c1c(N)n(CC(C)C)c(=O)[nH]c1=O	Neddyl block active
CC(=O)N1CCN(c2nc(N)c(C#N)c(CC#N)c2C#N)CC1	none
COc1ccccc1NS(=O)(=O)c1cccc(NC(=O)Nc2ccccc2)c1	none
CCOc1ccccc1CNCCN1CCOCC1	none
CC(=O)Nc1cc(-c2ccc(N3CCN(C)CC3)cc2)cn2c(-c3ccc(S(C)(=O)=O)cc3)cnc12	UHRF1 MBD2 ctr 25 (no result: UBC13 polyUb)
N#Cc1cc([N+](=O)[O-])cnc1NCC(O)CO (centres undefined)	none
CC(NC(=O)Cn1c(=O)oc2cc(S(=O)(=O)N3CCCC3)ccc21)c1ccccc1 (centres undefined)	none
O=S(=O)(c1ccc2c(c1)OCCO2)N1CCN(S(=O)(=O)c2c(F)cccc2F)CC1	none (no result: Neddyl block, UBC13 polyUb)
C[C@H]1CCC[C@]2(CC(=O)c3cc(F)ccc3O2)C1	none
CC(C)n1c(SCCCc2ccccc2)nc2c1c(=O)[nH]c(=O)n2C	none (no result: UBC13 polyUb)
COc1ccccc1-c1sc2ccccc2c1-c1ccc(OCCN2CCCCC2)cc1	none (no result: MBD2 inh, UBC13 polyUb, UHRF1 MBD2 ctr)
CCCCOc1ccc(C(=O)n2ccc3ccc(-c4ccc5ccn(Cc6ccc(OC)cc6)c5c4)cc32)cc1	none (no result: Neddyl block, UBC13 polyUb)
CCOc1ccc(-n2nnc3c(=O)n(C/C=C/c4ccccc4)cnc32)cc1	UHRF1 MBD2 ctr 23
c1ccc(Nc2nc(NCC3CCCO3)c3ccccc3n2)cc1 (centres undefined)	none
COc1ccc(N=CC2CCCCC2=O)c([N+](=O)[O-])c1 (centres undefined)	none (no result: UBC13 polyUb)
CC(C)C(C(=O)NC1CCCC1)N(Cc1ccco1)C(=O)CNS(=O)(=O)c1ccccc1 (centres undefined)	none
Cc1cc(Br)c(OCc2ccc(C(=O)N/N=C/c3ccc[nH]3)cc2)c(Br)c1	Neddyl block active
CCOc1ccccc1OCC(=O)Nc1ccc(S(=O)(=O)N(C)C)cc1	UHRF1 MBD2 ctr 47
O=C(CCS(=O)(=O)c1ccc(Br)cc1)N1CCN(c2ccc(Cl)cc2)CC1	none
COc1cc2c(cc1OC)C(C1C(=O)CC(C)CC1=O)N(C(=O)CCl)CC2 (centres undefined)	UHRF1 MBD2 ctr 32 (not shown: Neddyl block)
CC(=O)c1c(O)cc(O)cc1O	none (no result: UBC13 polyUb)
N#Cc1c(N)[nH]c(C(=O)c2ccccc2)c1-c1ccc(Br)cc1	none (no result: Neddyl block, UBC13 polyUb)
COc1ccccc1NS(=O)(=O)c1cccc(C(=O)N/N=C/c2ccccc2OCC(=O)O)c1	none
COc1ccc(C)cc1NC(=O)C(OC(=O)C1=NNC(=O)CC1)c1ccccc1 (centres undefined)	none
O=C(Nc1ccc(N2CCOCC2)cc1)c1cccc(S(=O)(=O)N2CCCCCC2)c1	none
CCC(C)(C)NC(=O)C(c1ccc(C)cc1)N(CC1CCCO1)C(=O)CCC(=O)Nc1ccccn1 (centres undefined)	UHRF1 MBD2 ctr 32.9
CCCCCCSc1ccc(-c2nc3ccc(Cl)cn3c2NC2CCCCC2)cc1	none
O=C1/C(=C/c2ccco2)Oc2c1ccc(O)c2CN1CCCCC1	none
Cc1nn(C)c(C(=O)NC(=S)Nc2ccc([N+](=O)[O-])cc2)c1Cl	none
CC1CCN(C(=O)Cn2c3ccccc3c3nc4n(c(=O)c32)CCCS4)CC1	none
O=c1[nH]c(C2CCN(S(=O)(=O)c3ccc4c(c3)OCCO4)CC2)nc2c1nnn2Cc1ccc(F)cc1	UHRF1 MBD2 ctr 27
CCOc1nc(C)cc(C)c1S(=O)(=O)c1ccc(Cl)cc1	UHRF1 MBD2 ctr 25.1
CCOc1ccc(N2CSC3=C(C#N)C(c4ccco4)CC(=O)N3C2)cc1 (centres undefined)	MBD2 inh 29, UHRF1 MBD2 ctr 67
COC(=O)CSc1nn(-c2ccc(F)cc2)c(=S)s1	UHRF1 MBD2 ctr 21.4
COc1ccc(N2C(=O)c3ccccc3NC2c2ccccc2O)cc1 (centres undefined)	none (not shown: Neddyl block)
CCc1ccc2nc(Nc3nc(COC)cc(=O)[nH]3)nc(C)c2c1	none
CCOc1ccc(OCC)c(NC(=O)CCNS(=O)(=O)c2cc(Br)cnc2N)c1	none
COc1ccc(CN(C)CCCn2cnc3c(SC)ncnc32)cc1OC	UHRF1 MBD2 ctr 29 (no result: UBC13 polyUb)
COc1ccc(C)c2sc(N(CCCN(C)C)C(=O)c3ccc(S(=O)(=O)N4CCc5ccccc5C4)cc3)nc12	none (no result: UBC13 polyUb)
Cc1ccccc1-c1n[nH]c(=S)n1/N=C/C=C/c1ccco1	Neddyl block active
COc1ccc(OCC(O)CN2CCC(CN3C(=O)c4cccc5cccc(c45)C3=O)CC2)cc1 (centres undefined)	none
Cc1cccc(CSC2=NCCN2C(=O)c2ccc(Br)o2)c1	UHRF1 MBD2 ctr 46
Cc1cccc(OCCCC(=O)NNC(=O)c2cccc(N(C)C)c2)c1	none
O=C(O)c1ccccc1NS(=O)(=O)c1ccc2c(c1)OCCO2	Neddyl block active
O=C(CSc1nnc(-c2ccncc2)n1Cc1ccco1)N1c2ccccc2Sc2ccc(Cl)cc21	none
c1ccc(-c2sc3ccccc3c2-c2ccc(OCCN3CCCC3)cc2)cc1	UBC13 polyUb 81.6
Cc1ccc(S(=O)(=O)N2CCCCC2)cc1NC(=O)c1cc(F)c(F)c(F)c1F	UHRF1 MBD2 ctr 22.1
Cc1ccccc1-n1ccnc1SCC(=O)NCC1CCCO1 (centres undefined)	none
CC(NCC(O)c1ccc([N+](=O)[O-])cc1)C12CC3CC(CC(C3)C1)C2 (centres undefined)	UHRF1 MBD2 ctr 22
O=[N+]([O-])c1c(NCCCO)cc(SCc2ccco2)c2nonc12	UHRF1 MBD2 ctr 34.5
O=C(O)Cn1c(=O)n(Cc2ccccc2)c2ccccc21	UHRF1 MBD2 ctr 28
O=C(COC(=O)C1CCN(S(=O)(=O)c2ccccc2)CC1)NC(=O)c1ccc(OC(F)F)cc1	UHRF1 MBD2 ctr 26
CC(C)Oc1ccc(Cc2cnc(N)nc2N)cc1	none
CCOC(=O)C1C(c2cc(OC)c(OC)c(OC)c2)NC(=S)NC1(O)C(F)(F)F (centres undefined)	none
O=C(NC1CCN(S(=O)(=O)c2ccc(Cl)cc2)CC1)c1cccnc1	UHRF1 MBD2 ctr 31
Cc1ccc(-c2nc(NCCCN(C)C)c3ccccc3n2)cc1	none (no result: UBC13 polyUb)
COc1ccc(S(=O)(=O)n2ccnc2)c2cccnc12	UHRF1 MBD2 ctr 22.1 (not shown: Neddyl block)
CC(C)CNC(=O)C(=O)NC1CCCC1	UHRF1 MBD2 ctr 21
CCCCCC(=O)N/N=C/c1ccc(N(C)C)cc1	Neddyl block active

High-throughput results as filed in PubChem.
